In all, about 330,000 compounds went through this assay and about 1,900 (0.58%) were called active. Another 4% or so got no clear call; they are omitted. Not all results are given here. Results with a measured potency or affinity are listed apart. Values without a mark were called inactive. No stated cut-off is given here; in the data, inconclusive means inhibition above about 70% without an active follow-up result; inactive means below that.
Test: M. tuberculosis growth inhibition, HTS (AID 449762);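 further: bacterial growth assessed after seven days of incubation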
Conditions: M. tuberculosis H37Rv growth inhibition, 7H9 media; at 25 µM; hits give high values

SMILES	inhibition [%]
CCOC(=O)c1c(-c2ccc(OC)cc2)csc1NC(=O)CSc1ccccc1	3.36
CCOC(=O)c1c(-c2ccc(Cl)cc2)csc1NC(=O)CNCc1ccco1	3.78
COC(=O)c1c(NC(=O)C(C)C)sc(C(=O)N2CCOCC2)c1C	-8.29
COC(=O)c1c(NC(C)=O)sc(C(=O)N2CCOCC2)c1C	2.88
S=C(NCc1ccncc1)Nc1cc(Cl)cc(Cl)c1	69.9
O=C(CCc1nnc(CCCc2ccccc2)o1)NCCc1ccccc1	3.96
CN(C(=O)CCc1nnc(-c2ccc(-c3ccccc3)cc2)o1)C1CCOCC1	-8.56
O=C(CCc1nnc(CCCCc2ccccc2)o1)NCCC1CCCCO1 (stereo not given)	-2.58
COC(c1ccccc1)c1nnc(CCC(=O)N(C)CCCC2CCCC2)o1 (stereo not given)	3.33
COc1ccc(C2=CSC3=NCCN23)cc1	4.38
CCC(=NCc1cccnc1)c1c(O)n(Cc2ccccc2)c(=O)[nH]c1=O	-0.2
COc1ccc(NC(=O)Cn2c(=O)n(-c3ccccc3)c(=O)c3oc4ccccc4c32)c(OC)c1	-0.2
CC1(C)CC(=O)CC(=Nc2ccc(C(=O)O)cc2)C1	2.32
COc1ccc(OC)c(C(c2nnnn2Cc2ccccc2)N2CCN(C)CC2)c1 (stereo not given)	5.62
O=[N+]([O-])c1cc(/C=N/N2CCCCC2)ccc1Cl	1.34
Cc1ccc(CN2CCN(/N=C\c3cccc([N+](=O)[O-])c3)CC2)cc1	55.9
Nc1c2c(nc3ccn(-c4ccccc4)c(=O)c13)CCCCC2	3.82
Nc1c2c(nc3ccccc13)CCC2	-1.89
CCNC(=O)c1nc[nH]c1C(=O)NCC	-0.32
COc1ccc2c(c1OC)C(=O)N1c3ccccc3COC21 (stereo not given)	-4.65

SMILES	inhibition [%]
CC1CC(C)CN(C(=O)c2cc3c(=O)n4ccccc4nc3s2)C1 (stereo not given)	9.39
COc1cccc(CNS(=O)(=O)c2cccc(S(=O)(=O)N3CCOCC3)c2)c1	5.34
COc1ccccc1C1CC(c2ccc(Cl)cc2Cl)Nc2nc(N)nn21 (stereo not given)	-6.06
O=C(COc1ccccc1)NNC(=O)c1cc2ccccc2oc1=O	-4.55
O=C(COc1ccc(F)cc1)NNC(=O)c1cc2ccccc2oc1=O	-1.43
CCOc1cc(N2CCOCC2)c(OCC)cc1NC(=O)c1ccc(OC)c(S(=O)(=O)N2CCOCC2)c1	-2.5
Cc1c(NS(=O)(=O)c2cccc(C(=O)NCc3ccc(Cl)cc3)c2)c(=O)n(-c2ccccc2)n1C	-7.86
CCOC(=O)c1csc(N)n1	-3.93
CCOC(=O)c1csc(-c2ccc(OC)c(OC)c2)n1	6.33
O=C(Nc1cccc(Cl)c1)NC1CC2CCC(C1)N2Cc1cccs1 (stereo not given)	-7
CCOc1ccc(-n2c(-c3ccccc3)c[n+]3c2CCCCC3)cc1	-7.91
CCOc1ccc(-c2c[n+]3c(n2-c2ccccc2)CCCCC3)cc1	-9.73
Cc1nc(NC(=O)COC(=O)C2CC2C)c(Cl)cc1Cl (stereo not given)	-3.52
Cc1ccccc1Nc1nc(N)nc(COC(=O)c2ccccc2)n1	-4.25
Cc1ccccc1Nc1nc(N)nc(COC(=O)c2ccco2)n1	10.5
CC1CN(c2ccc([N+](=O)[O-])c(NCCOc3ccccc3)c2)CC(C)N1 (stereo not given)	18.3
CC1CN(c2ccc([N+](=O)[O-])c(NCCOc3ccccc3)c2)CCN1 (stereo not given)	22.7
Cc1csc2nc(O)c(C(=O)NCc3ccc4c(c3)OCO4)c(=O)n12	28.7
Cc1csc2nc(O)c(C(=O)NCCC3=CCCCC3)c(=O)n12	49.8
O=C(NCCC1=CCCCC1)c1c(O)nc2ccccn2c1=O	-7.18

SMILES	inhibition [%]
O=C(NCc1ccc2c(c1)OCO2)c1c(F)c(F)c(F)c(F)c1F	4.75
Cc1ccc(C)c(C(=O)n2cnnc2N)c1	-9.61
NC(=O)C1c2ccccc2Oc2ccccc21	-5.49
Cc1cc(C)nc(N2CCCC(C(=O)NC(C)C)C2)n1 (stereo not given)	0.18
O=C(Nc1cc(Cl)ccc1Cl)c1ccco1	-6.05
O=C(NC(NC(=S)Nc1cc(Cl)ccc1Cl)C(Cl)(Cl)Cl)c1ccco1 (stereo not given)	11.3
COc1ccc(NC(=O)Nc2ccc3c(c2)C(=O)N([C@H](C)CO)C[C@H](C)[C@@H](CN(C)S(=O)(=O)c2cccs2)O3)cc1	2.72
C[C@H](CO)N1C[C@H](C)[C@@H](CN(C)S(=O)(=O)c2cccs2)Oc2ccc(NC(=O)Nc3ccccc3)cc2C1=O	-4.72
CCCc1nc2nc(C)c(NS(=O)(=O)c3ccc(Cl)cc3)c(=O)n2[nH]1	-4.54
CC(C)=NNc1nc2c(c(=O)n(C)c(=O)n2C)n1CCc1ccccc1	-14.4
Cc1ccc(/C=C/S(=O)(=O)NCC(=O)OCC(=O)Nc2ccc(C(N)=O)cc2)cc1	-3.63
Cc1ccc(/C=C/S(=O)(=O)NCC(=O)OCC(=O)NCc2ccccc2)cc1	6.29
O=C(NC1CCSc2ccccc21)c1cc([N+](=O)[O-])ccc1N1CCOCC1 (stereo not given)	-4.07
Nc1nc(N)c(N=Nc2ccc(Cl)cc2)c(=O)[nH]1	3.75
Nc1n[nH]c(N)c1N=Nc1ccc(Cl)cc1	0.26
COc1cccc(NC(=O)CSc2ccc3nnc(-c4cccnc4)n3n2)c1	6.73
O=C(CN(Cc1ccc(F)cc1)C(=O)CNS(=O)(=O)c1ccc(Cl)cc1)NCC1CCCO1 (stereo not given)	-7.08
CCN1CCN(CC(=O)N2N=C(c3cccs3)CC2c2ccc(C)cc2)C(=O)C1=O (stereo not given)	12.5
CCC(=O)N1N=C(c2cccs2)CC1c1ccc(C)cc1 (stereo not given)	-0.72
COc1ccccc1NC(=O)CCc1nnc2ccc(N3CCC4(CC3)OCCO4)nn12	-1.86
